D1 potentiator: human D1 dopamine receptor positive modulation; hit rate 0.036% among 360,000; AID 504651; HEK293 TREx D1 cells, calcium flux, dopamine EC20 potentiation; P21728; potentiation, % at 10 µM; in the data active means potentiation above about 30%; further: 0% is about no effect
DRD3 antagonist: D3 dopamine receptor (human) antagonism. P35462. D3R cells, DiscoveRx beta-arrestin luminescence, antagonist mode; hits give low values. max response, negative = inhibition, %. hit rate 2.5% among 360,000. AID 652054; in the data active means max response below about -50%; inconclusive means no clear call, values can overlap the other calls; further: on the % scale 0 is the no-effect control and ±100 the full control effect
Target sequence (P35462 whole entry, looked up): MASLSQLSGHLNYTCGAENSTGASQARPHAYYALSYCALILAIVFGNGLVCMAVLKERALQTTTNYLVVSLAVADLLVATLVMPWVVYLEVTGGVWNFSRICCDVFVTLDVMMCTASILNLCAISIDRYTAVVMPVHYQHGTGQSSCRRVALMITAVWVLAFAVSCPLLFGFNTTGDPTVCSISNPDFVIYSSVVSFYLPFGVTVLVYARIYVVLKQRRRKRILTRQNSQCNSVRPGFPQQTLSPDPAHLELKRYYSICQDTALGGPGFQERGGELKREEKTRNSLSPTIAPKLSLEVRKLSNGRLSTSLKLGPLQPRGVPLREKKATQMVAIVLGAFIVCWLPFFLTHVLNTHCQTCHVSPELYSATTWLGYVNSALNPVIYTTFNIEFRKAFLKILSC
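Cells expressing the human receptor were seeded at 1500 cells/well, incubated overnight at 37 degrees C in 5% CO2, then exposed to library compounds with dopamine controls for 90 minutes at 37 degrees C before luminescent detection.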
D1 ag: human D1 receptor agonism; P21728; HEK293 T-REx D1 cells, calcium flux, agonist mode; activation, % at 2 µM; hit rate 1% among 360,000; AID 504660; in the data active means activation above about 30%; further: 0% is about no effect
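Tetracycline-induced HEK293 TREx D1 cells, force-coupled to calcium signalling, were dye-loaded with a no-wash calcium kit. Compound was pin-added after a 10 s baseline. Fluorescence was read kinetically at 1 cycle/s for 180 s, with calcium rises flagged as agonism.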
D1 antagonist: antagonists of human D1 dopamine receptor; activity change, negative = inhibition, % at 10 µM; P21728; HEK293 TREx D1 cells, calcium flux, dopamine EC80; hits give low values; hit rate 3.2% among 360,000; AID 504652; in the data active means activity change below about -30%; further: on the % scale 0 is the no-effect control and ±100 the full control effect
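Antagonism measured as reduced calcium response to an EC80 dopamine addition following 180 s compound pre-read; cells were inducible HEK293 Trex D1 plated overnight at 30 C, read kinetically at 1 cycle/sec.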
DRD3 agonist: agonists of human D3 dopamine receptor. P35462. D3R DiscoveRx beta-arrestin cells, luminescence, 90 min. max activation, %. hit rate 0.58% among 410,000. AID 652048; in the data active means max activation above about 30%; further: 0% is about no effect
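Agonist mode: compounds and dopamine controls were applied to plated cells for 90 min at 37 degrees C after an overnight attachment at 1500 cells/well. Luminescent read-out followed 30 - 60 minutes at room temperature with DiscoveRx detection reagent.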
* hit, by the source's call; ? = inconclusive; . = not tested or not shown. Shown are actives, neighbours in structure and some others; about 6% of the full set was active somewhere.

SMILES	D1 potentiator	DRD3 antagonist	D1 ag	D1 antagonist	DRD3 agonist
CCN(CCO)CCn1c(Cc2ccccc2)nc2c1c(=O)n(C)c(=O)n2C	.	.	.	.	1.7
CCC(=O)O[C@]1(c2ccccc2)CCN(C)C[C@H]1C	.	.	.	.	-19.2
C=CCN1CC[C@]23c4c5ccc(O)c4O[C@H]2[C@@H](O)C=C[C@H]3[C@H]1C5	.	.	.	.	-8.5
COc1ccccc1CN1CCN(C(=O)COc2ccccc2)CC1	-2.1	-81.5*	0.5	-5.2	0.5
COc1ccc(Cl)cc1C(=O)C1CCCN(Cc2cnc(C)s2)C1 (stereo unspecified)	0.9	-55.8*	1.6	6.4	-7.9
CCn1nc(/C=C/c2ccccc2)nc2c(=O)n(C)c(=O)nc1-2	-5.1	?	0.4	-3.8	-9.6
O=c1[nH]c(=O)n(Cc2ccc(F)cc2)c(O)c1C=Nc1ccc(Cl)cc1	-5.0	5.6	3.5	-1.2	15.6
O=C1OC2(c3cc(Br)c(O)cc3Oc3c2cc(Br)c(O)[c]3[Hg])c2ccccc21 (stereo unspecified)	.	.	.	.	2.8
Cc1c(CCN)ccc2c1[nH]c1ccccc12	-7.1	-4.8	24.9	-37.9*	-2.2
CC1=NCCc2c1[nH]c1cc(O)ccc21	8.0	-11.3	405.4*	-2.4	-15.2
Cc1oc(-c2ccc(Cl)cc2)nc1CN1C(=O)CN=C(c2ccccc2)c2ccccc21	-2.2	.	4.7	-15.9	-3.7
CCOc1ccc(-n2c(O)c(N=Nc3c(C)n(C)n(-c4ccccc4)c3=O)c(=O)[nH]c2=O)cc1	-0.3	-21.4	10.5	6.0	-14.5
O=[N+]([O-])c1cc(I)c(O)c(I)c1	.	.	.	.	2.4
CCn1c(CN2CCN(C)CC2)nc2ccccc21	-1.7	.	0.8	8.2	7.5
Clc1ccc(C(OCCN2CCCCC2)c2ccccc2)cc1 (stereo unspecified)	-4.5	-17.8	8.6	-15.6	-93.3
C=CCN1CCc2cccc3c2[C@H]1Cc1ccc(O)c(O)c1-3	4.5	-23.7	31.8*	-89.7*	116.3*
CCN(CC)c1ccc(N=Cc2c(O)n(-c3ccccc3)c(=O)[nH]c2=O)cc1	-0.8	21.9	86.1*	-1.4	0.7
Cc1cccc(-n2c(/C=C\c3cccc(Br)c3)nc3ccccc3c2=O)c1	-1.4	.	-4.3	0.6	4.8
N#Cc1ccc(OCC(=O)N2CCN(Cc3ccc4c(c3)OCO4)CC2)cc1	-6.1	11.7	10.1	-16.0	-1.4
Nc1c(C(=O)NCCCc2ccccc2)c2nc3ccccc3nc2n1Cc1cccs1	7.3	22.7	3.0	50.7	35.4*
CSc1nc(N2CCN(C)CC2)c2ccccc2n1	2.6	-16.3	0.9	1.5	-9.9
CCN(CC)c1ccc(N=Cc2c(O)n(-c3ccccc3C)c(=O)[nH]c2=O)cc1	-2.8	-13.1	30.9*	-8.3	-15.7
Oc1c(Br)cc(Br)cc1CN1CCN(Cc2ccccc2)CC1	-9.1	?	-0.4	1.8	-2.5
CCOc1ccc(CN(CCc2ccc3c(c2)OCO3)Cc2cc(OC)ccc2O)cc1	-3.0	.	1.2	-26.1	-13.5
Cc1nonc1OCCNCCNc1ccc([N+](=O)[O-])c2cccnc12	0.1	-62.8*	5.8	-35.0*	-11.7
SMILES	D1 potentiator	DRD3 antagonist	D1 ag	D1 antagonist	DRD3 agonist
COc1ccc(C)cc1NC(=O)N(Cc1ccc2c(c1)OCO2)C1CCN(Cc2ccccc2)CC1	1.6	.	2.0	4.3	-27.7
COc1ccc2c(C(=O)c3ccc(Cl)cc3)c(C)n(CC(=O)O)c2c1	.	.	.	.	10.4
CC(C)C(Br)C(=O)NC(N)=O (stereo unspecified)	.	.	.	.	13.6
COc1ccc(OC)c(NC(=O)Cn2cc(C(=O)c3ccccc3F)c3ccccc32)c1	-3.9	.	3.4	-32.9*	1.1
CC[C@H]1CN(C)CCc2c([nH]c3ccccc23)C(=O)C[C@@H]1/C(=C\OC)C(=O)OC	.	-50.8*	.	.	-15.6
COc1ccc(CCNCc2ccc(SC)cc2)cc1	-2.3	-52.6*	10.8	5.9	-34.7
COc1ccc(C(=O)C2CCCN(Cc3ccc(C)s3)C2)c(OC)c1 (stereo unspecified)	-6.2	-68.9*	-1.0	11.8	-16.3
COC(=O)CSC1=NN1c1cc(C)nc(N)n1	6.2	18.2	0.1	-32.8*	4.9
CCC(=NCc1cc(OC)cc(OC)c1)c1c(O)n(C)c(=O)n(C)c1=O	0.6	57.0	9.1	-7.3	39.3*
COc1cccc(N2C(=O)/C(=C/c3ccc(C)o3)C(=O)NC2=S)c1	7.7	-4.0	2.4	0.8	2.9
CC1=C[C@@H]2c3cccc4[nH]cc(c34)C[C@H]2N(C)C1	-9.7	-21.6	30.6*	-37.5*	53.8*
CC[N+](C)(CC)CCOC(=O)C(O)(c1ccccc1)c1ccccc1	.	.	.	.	0.6
CN(N=O)c1cc(O)ccc1O	-3.5	.	2.7	-2.4	.
OC(c1cccc(Cl)c1)(c1cccc(Cl)c1)C1CN2CCC1CC2 (stereo unspecified)	-4.0	6.1	52.1*	-34.9*	-10.9
Cc1cc(-c2ccccc2)cc(-c2ccccc2)[n+]1CCc1ccccc1	-12.3	19.5	-1.6	-42.5*	0.3
CC(C)[C@H]1C(=O)N2CCC[C@H]2[C@]2(O)O[C@](NC(=O)[C@@H]3C=C4c5cccc6[nH]cc(c56)C[C@H]4N(C)C3)(C(C)C)C(=O)N12	-4.9	0.0	3.7	-33.5*	10.1
CN1C(=O)C(=Cc2ccc(N3CCCCC3)o2)C(=O)N(C)C1=S	3.5	-16.7	85.4*	-7.0	1.2
CCC(=NCCN1CCCCC1)c1c(O)n(C)c(=O)n(C)c1=O	-3.4	-13.1	1.1	-2.3	1.6
C=CCN1C(=O)/C(=C/c2ccc(N3CCOCC3)o2)C(=O)NC1=S	-2.3	17.5	119.0*	-0.7	6.9
CC1CCCN(CC(=O)N2CCCc3ccccc32)C1 (stereo unspecified)	0.4	-57.4*	-0.7	5.4	-35.4
CCc1ccc(-n2nc(C)c3c2NC(=O)CSC3c2ccc(C(=O)OC)cc2)cc1 (stereo unspecified)	1.1	.	9.4	-42.8*	-16.6
Clc1cccc(N2CCNCC2)c1	-9.7	-76.4*	3.4	-5.7	-76.5
COc1cc(/C=C/C(=O)c2c(O)n(CCc3ccccc3)c(=O)[nH]c2=O)ccc1O	0.4	-16.2	42.2*	9.5	0.3
Cc1ccccc1-n1c(O)c(C=Nc2ccc3c(c2)OCO3)c(=O)[nH]c1=O	-9.8	9.0	0.7	4.7	5.1
